Experimental data published in PubChem BioAssay AID1159580 (chemical genetic matrix, 2015).
The campaign covered roughly 5,500 compounds. About 2,000 (36%) were called active. Inconclusive results (about 18%) are left out. Rule as the data show it: active = normalized growth mostly below about 0.91 (no sharp cut-off); inconclusive = no clear call, values can overlap the other calls; inactive = mostly above about 0.92. The list shows a part of the results.

Assay: chemical genetic growth profiling, strain panel (AID 1159580);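 also: tested at 20 µM; growth read once vehicle control cultures reached saturation at 30 °C; 1 = growth at the plate median or of vehicle wells; lower values mean less growth of the strain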
Details: S. cerevisiae deletion strains, growth OD

Measured: normalized growth

Cc1c(O)c(C(=O)CC(C)C)c2oc3c(C(=O)CC(C)C)c(O)c(C)c(O)c3c2c1O
inactive: locus YAL013W, strain DEP1, hits give low values 1.01 | locus YBR021W, strain FUR4, hits give low values 0.943 | locus YBR229C, strain ROT2, hits give low values 0.993 | locus YCL029C, strain bik1, hits give low values 1.01 | locus YDL035C, strain GPR1, hits give low values 0.994 | locus YDL074C, strain BRE1, hits give low values 0.978 | locus YDL101C, strain DUN1, hits give low values 1 | locus YDL134C, strain PPH21, hits give low values 0.991 | locus YDL185W, strain tfp1, hits give low values 1 | locus YDL192W, strain arf1, hits give low values 0.987 | locus YDR101C, strain arx1, hits give low values 0.972 | locus YDR150W, strain NUM1, hits give low values 1.01 | locus YDR162C, strain NBP2, hits give low values 1 | locus YDR318W, strain mcm21, hits give low values 0.997 | locus YDR388W, hits give low values 0.985 | locus YDR502C, strain sam2, hits give low values 0.978 | locus YEL061C, strain CIN8, hits give low values 1.01 | locus YER110C, hits give low values 0.995 | locus YER155C, strain BEM2, hits give low values 0.995 | locus YER167W, strain BCK2, hits give low values 0.996 | locus YGL078C, strain dbp3, hits give low values 0.985 | locus YGL086W, strain mad1, hits give low values 0.989 | locus YGL248W, strain PDE1, hits give low values 0.994 | locus YGR135W, strain pre9, hits give low values 0.996 | locus YGR252W, strain gcn5, hits give low values 0.918 | locus YHR030C, strain SLT2, hits give low values 1 | locus YHR079C, strain IRE1 (second series), hits give low values 0.987 | locus YHR094C, strain hxt1, hits give low values 0.986 | locus YHR129C, strain ARP1, hits give low values 1 | locus YHR200W, strain rpn10, hits give low values 0.983 | locus YIL066C, strain RNR3, hits give low values 1 | locus YIL073C, strain SPO22, hits give low values 0.983 | locus YIL125W, strain kgd1, hits give low values 0.995 | locus YIR030C, strain dcg1, hits give low values 0.993 | locus YJL095W, strain BCK1, hits give low values 0.994 | locus YJL134W, strain LCB3, hits give low values 1 | locus YJL168C, strain set2, hits give low values 0.994 | locus YJL187C, strain SWE1 (second series), hits give low values 1 | locus YJR043C, strain POL32, hits give low values 0.958 | locus YKL009W, strain mrt4, hits give low values 0.977 | locus YKL068W, hits give low values 1 | locus YKL085W, strain MDH1 (second series), hits give low values 1.01 | locus YKL085W, strain MDH1, hits give low values 1.01 | locus YKL190W, strain CNB1, hits give low values 1 | locus YKR001C, strain vps1, hits give low values 0.935 | locus YLR039C, strain RIC1, hits give low values 0.787 | locus YLR058C, strain SHM2, hits give low values 1 | locus YLR102C, strain apc9, hits give low values 0.982 | locus YLR262C, strain YPT6, hits give low values 0.811 | locus YLR268W, strain sec22, hits give low values 0.985 | locus YLR330W, strain CHS5, hits give low values 1 | locus YLR342W, strain FKS1 (second series), hits give low values 0.978 | locus YLR371W, strain rom2, hits give low values 0.999 | locus YLR418C, strain cdc73, hits give low values 0.92 | locus YML016C, strain PPZ1, hits give low values 1.01 | locus YML032C, strain rad52, hits give low values 0.999 | locus YML124C, strain tub3, hits give low values 0.99 | locus YMR078C, strain ctf18, hits give low values 1 | locus YMR223W, strain ubp8, hits give low values 0.996 | locus YMR307W, strain GAS1, hits give low values 0.827 | locus YNL067W, strain RPL9B, hits give low values 1.01 | locus YNL233W, strain BNI4, hits give low values 0.968 | locus YNL250W, strain rad50, hits give low values 1.01 | locus YNL271C, strain bni1, hits give low values 1 | locus YNL298W, strain CLA4, hits give low values 1 | locus YNL307C, strain MCK1, hits give low values 0.994 | locus YNR052C, strain pop2, hits give low values 1.01 | locus YOL006C, strain TOP1, hits give low values 0.977 | locus YOL012C, strain htz1 0.768 | locus YOL147C, strain pex11, hits give low values 0.987 | locus YOR061W, strain CKA2, hits give low values 1 | locus YOR069W, strain VPS5, hits give low values 1.01 | locus YOR136W, strain idh2, hits give low values 0.99 | locus YOR144C, strain elg1, hits give low values 0.996 | locus YOR184W, strain ser1, hits give low values 0.974 | locus YOR316C, strain cot1, hits give low values 0.986 | locus YPL241C, strain CIN2, hits give low values 1 | locus YPR119W, strain clb2, hits give low values 0.989 | locus YPR141C, strain kar3, hits give low values 0.991 | locus YPR163C, strain tif3, hits give low values 0.99 | locus YPR167C, strain met16, hits give low values 1 | strain wtn01, hits give low values 0.975
